This is a sample that favours compounds with a hit; in the whole collection about 3.1% have one here.
GBA mod = Glucocerebrosidase | Lysosomal acid glucosylceramidase (Homo sapiens), P04062 | hit rate 1.1% among 48,000 | purified enzyme, resorufin glucoside fluorescence (screen aimed at inhibitors), 20 min | Potency, µM | AID 360, 2006; in the data active = potency below about 15 µM; inconclusive = mostly about 16 µM to 33 µM;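 also: the screen sought inhibitors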
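Wild-type enzyme at 0.2 nM final in 50mM citric acid/KH2PO4, 10mM sodium taurocholate, 0.01% tween-20, pH 5.9, with resorufin beta-D-glucopyranoside at 30 uM final. Compounds titrated, 20 min at RT, red fluorescence read; AC50 from titration.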
Casp1 inh = qHTS Assay for Allosteric/Competitive Inhibitors of Caspase-1; Caspase-1 enzyme, Ac-WEHD-AFC fluorogenic rate; Potency, µM (top dose mostly 57.5 µM), for inactives: top-dose activity change, negative = inhibition, usual class: inhibitors; hit rate 0.03% among 75,000; AID 900, 2007;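 also: plate controls were vehicle for no effect and no substrate for full effect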
Luciferase inh = qHTS Assay for Inhibitors of Firefly Luciferase; purified firefly luciferase, luminescence, 8 min; Potency, µM (titrated, usually from 57.1 µM), without a hit: top-dose activity change, negative = inhibition, usual class: inhibitors; hit rate 2.2% among 72,000; AID 411, 2009; also: % is scaled to controls: 0 for no effect and ±100 for the full control effect; nearly all actives have a fitted effect of over 40% in size
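Titration-based qHTS; buffer 50 mM imidazole pH 7.2, 50 mM KCl, 7 mM MgCl2, 10 uM ATP, 0.01% Tween 20, 0.05% BSA; luciferase/luciferin detector mix added after compound; 8 min, ambient; luminescence.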
Casp7 inh = qHTS Assay for Allosteric/Competitive Inhibitors of Caspase-7; P55210; recombinant caspase-7, Ac-DEVD-AFC fluorescence rate; Potency, µM (series often up to 57.5 µM), for inactives: at the highest dose activity change, negative = inhibition, most hits filed as inhibitors; hit rate 0.02% among 75,000; AID 889, 2007; active = well fitted inhibition curve with a large enough effect in the main read-out, with a control signal flat, not every such curve was filed as active; inconclusive = small, poorly fitted or top-dose-only effect, or a change in a side signal; also: % of control where 0% means no effect
PK Bst = Pyruvate Kinase; purified pyruvate kinase, luminescence ATP production; ribose 5-phosphate activator present at AC10; Potency, µM; hit rate 1.2% among 51,000; AID 361, 2006; in the data active = potency below about 11 µM; inconclusive = mostly about 12 µM to 25 µM;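 the screen sought inhibitors and activators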;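 also: scaled between full activation by ribose 5 phosphate and full inhibition by luteolin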
* marks the source's active call; other numbers are inactive results; i = inactive; u = inconclusive; x = no result shown; ! = not confirmed by another sample; [ ] = another dose, or the depositor's remark. Unless noted, calls follow the shape of the dose curve; as a rule, active = well fitted inhibition curve with a large enough effect; inconclusive = small, poorly fitted or top-dose-only effect; inactive = flat fitted curve, though single readings scatter. Potency is read from the fitted curve at half-maximal effect.

SMILES	GBA mod	Casp1 inh	Luciferase inh	Casp7 inh	PK Bst
CCOCC(=O)Nc1nc2ccc(OC)cc2s1	>77	0%	u	0%	x
CC1(C)[C@@H](CC(=O)O)CCC[C@@H]1CC(=O)O	x	0%[11.5 µM]	1%[11.4 µM]	1%[11.5 µM]	x
CN(C)C=O	x	x	x	1%	x
CN(C(=O)COc1ccccc1)c1nnc(-c2cccnc2)s1	>77	-1%	1%	0%	>57
CN1CCN(S(=O)(=O)c2ccc(NC(=O)c3ccc(F)cc3)cc2)CC1	14*	0%	2%	0%	>57
Cc1cc(C)cc(N(CC(=O)O)S(=O)(=O)c2cccnc2)c1	x	-3%	3%	3%	x
CCc1ccc(NC(=O)c2cc(-c3ccc(OC)cc3)on2)cc1	>77	2%	3%	0%	>57
Cc1ccc(-n2nnnc2SCC(=O)NC(=O)Nc2ccc3c(c2)OCCO3)cc1	u	-3%	-5%	-1%	>57
NC1=NC2(CCN(Cc3ccccc3)CC2)n2c(nc3ccccc32)N1	3.7*	-1%	-2%	0%	6.9*
Cc1cc(C)c(C)c(OCc2nc(-c3cccnc3)no2)c1	>77	3%	6%	2%	>57
COc1ccc(-c2cc3ccccc3n2CC(O)CNC(CO)(CO)CO)cc1 (centres undefined)	14*	-1%	-1%	2%	>11
Cc1sc(NC(=O)c2ccccc2)c(C(=O)N2CCN(C)CC2)c1C	12*	0%	1%	5%	>57
O=C(Nc1ccc(N2CCCC2)cc1)c1ccc(Br)o1	x	-3%	2.5µM*	-3%	x
Cc1ccc(-c2nnc(-c3ccccc3)o2)cc1Br	x	x	-9%[25.5 µM]	x	>26
Cc1ccc(O)c(N=Nc2ccccc2)n1	x	3%	13µM*!	1%	x
CCOC(=O)CSc1nnc2n(Cc3ccccc3)c(=O)c3c4c(sc3n12)CCC4	x	x	0%[25.5 µM]	x	5.1*
CC1(C)Cc2c(sc3nc(SCC(=O)N4CCOCC4)nc(N)c23)CO1	14*	-6%	-1%	-7%	>57
Cc1cccc(Nc2nc(N)nc(CN3CCC(C)CC3)n2)c1C	12*	-6%	2%	-9%	>57
CCOc1ccc(C(=O)Nc2cc(C)on2)cc1	x	0%	10µM*	0%	x
CCOc1ccc(-c2nc(-c3ccccc3C)no2)cc1	x	2%	2µM*	0%	8*
Clc1ccc2c(c1)C1OCCC1C(c1ccco1)N2 (centres undefined)	>77	-7%	16µM*	-9%	9.6*
CCCC(=O)Nc1ccc(NC(=O)c2ccccc2Cl)nc1	x	-2%	-15%	7%	>57
CCOC(=O)C1CCN(c2ncnc3c2oc2ccccc23)CC1	x	0%	-2%	-2%	i
CC(C)N(CCNC(=O)c1ccc(Cc2nc3ccccc3[nH]2)cc1)C(C)C	x	-2%	x	1%	x
CCc1nnc(NC(=O)CSc2nc3c(cc2C#N)CCCC3)s1	>77	x	u	u	x
SMILES	GBA mod	Casp1 inh	Luciferase inh	Casp7 inh	PK Bst
Cc1cccc(-c2nnc(-c3ccc(N)cc3)o2)c1	>77	1%	13µM*	0%	9*
COc1ccc(N2CCN(Cc3nc(N)nc(N4CCCc5ccccc54)n3)CC2)cc1	7.6*	-2%	3%	1%	>57
CCOc1cc(C#N)c(NC(=O)c2ccco2)cc1OCC	>77	1%	0%	2%	>57
CCOC(=O)N1CC=C2C(C#N)=C(N)C(C#N)(C#N)[C@H](c3ccccc3OCC)[C@H]2C1	8.5*	-11%	0%	-9%	>57
CC1CCc2nc(NC(=O)C3CCCO3)sc2C1 (centres undefined)	>77	0%	13µM*	-2%	i
CCOc1ccccc1NC(=O)CC1Nc2ccccc2NC1=O (centres undefined)	>77	-6%	1%	0%	>57
CC[C@]1(O)C[C@H]2CN(CCc3c([nH]c4ccccc34)[C@](C(=O)OC)(c3cc4c(cc3OC)N(C=O)[C@H]3[C@@](O)(C(=O)OC)[C@H](OC(C)=O)[C@@]5(CC)C=CCN6CC[C@]43[C@H]65)C2)C1	x	3%	0%	0%	x
Cc1cc(C(=O)NCCC2=CCCCC2)c(C)o1	>77	-2%	16µM*	-1%	x
O=C(O)CNC(=O)c1ccc([N+](=O)[O-])cc1	x	0%	x	1%	x
COc1ccc(-c2cc(-c3ccc(OC)cc3)[nH]n2)cc1	>77	0%	16µM*	-4%	2.1*
C=C(C)CN(CC#N)CC(=C)C	x	0%[11.5 µM]	0%[11.4 µM]	2%[11.5 µM]	x
CCCC(=O)Nc1nc(-c2ccc3c(c2)OCCO3)cs1	x	-2%	1%	-1%	x
O=C(Nc1nc(-c2nc3ccccc3s2)cs1)c1ccco1	x	-4%	-5%	-4%	x

From PubChem BioAssay
